The text below walks through data of PubChem BioAssay (NCATS).

Each structure is given as a SMILES string. Records with an inconclusive call do not appear. Where a call stands in place of a potency, no number is given. Activity calls are given as the source filed them. Calls come from the whole dose curve.
Potency is the fitted concentration of half-maximal effect.

This test in a line: qHTS assay for small molecule disruptors of the mitochondrial membrane potential - 1 hr assay (AID 651754). Note: nearly all actives have a fitted effect of over 35% in size. Particulars: series mostly up to 92.2 µM. From the text:
National Center for Advancing Translational Sciences [NCATS]
NIH Chemical Genomics Center [NCGC]
National Institutes of Environmental Health Sciences [NIEHS]
National Toxicology Program [NTP]
Mitochondrial membrane potential (MMP), one of the parameters for mitochondrial function, is generated by mitochondrial electron transport chain that creates an electrochemical gradient by a series of redox reactions. This gradient drives the synthesis of ATP, a crucial molecule for various cellular processes. Measuring MMP in living cells is commonly used to assess the effect of chemicals on mitochondrial function. […] The dye accumulates in the mitochondria of healthy cells as aggregates, with red fluorescence. The mitochondrial potential collapses and the dye can no longer accumulate in the mitochondria and remains in the cytoplasm in monomers, with green fluorescence.
2,000 HepG2 cells in 5 uL/well were dispensed into black, clear-bottom 1536-well plates using a Multidrop Combi (Thermo Scientific) dispenser. The assay plates were incubated overnight at 37C to allow cells to attach to the wells, followed by the transfer of 23 nL compound or DMSO vehicle by a pin tool (Kalypsys). The plates were incubated for 1 hr at 37C and 5% CO2, followed by the addition of 5 uL of 2X Mito-MPS dye (BD Biosciences) into each well using Flying Reagent Dispenser (Aurora Discovery) and then following 30 min incubation at 37C. Fluorescence intensity (490nm excitation and 535nm emission for monomers; and 540nm excitation and 590nm emissions for aggregates) was measured using an Envision plate reader.
Turning to `Cc1ccc(O)cc1`, the Potency result was “inactive”. In the case of `CCCCC(CC)COC(=O)c1ccccc1C(=O)O` (stereo not given), the Potency entry is “inactive”. Regarding `Brc1ccccc1-c1ccccc1`, the Potency result is “inactive”.

Take `Nc1c2ccccc2nc2ccccc12`: the Potency is 9.44 µM (active).

On to `CC(C)(C)c1ccc(O)c(O)c1`, for which the Potency was 37.6 µM (active). For `CCCCCCCCCCCCCCCC[n+]1ccccc1` the value was “inactive”; for `c1ccc2occc2c1`, “inactive”; for `OCc1c[nH]c2ccccc12`, “inactive”. Regarding `CC(=O)OC/C=C(C)/C=C/C=C(C)/C=C/C1=C(C)CCCC1(C)C`, the Potency result is “inactive”. Regarding `O=C(c1ccccc1)c1ccccc1`, the Potency entry was “inactive”.
